High-throughput results from PubChem BioAssay.
Compounds with a hit are over-represented: about 8.7% of the library has one in this group of screens.
Smad3 inh = Smad3 (human) transcription factor binding inhibition; P84022; TR-FRET Smad3/Dy647-FoxH1 peptide binding, europium anti-His; inhibition, % at 25 µM; 88,000 compounds, 0.29% hits; AID 630;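 active means compounds that reduce the energy-transfer binding signal between the protein and its labelled peptide by more than half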;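 further: 0% = Smad3 plus labelled peptide maximal FRET and 100% = peptide-only background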
Target sequence (P84022 whole entry, looked up): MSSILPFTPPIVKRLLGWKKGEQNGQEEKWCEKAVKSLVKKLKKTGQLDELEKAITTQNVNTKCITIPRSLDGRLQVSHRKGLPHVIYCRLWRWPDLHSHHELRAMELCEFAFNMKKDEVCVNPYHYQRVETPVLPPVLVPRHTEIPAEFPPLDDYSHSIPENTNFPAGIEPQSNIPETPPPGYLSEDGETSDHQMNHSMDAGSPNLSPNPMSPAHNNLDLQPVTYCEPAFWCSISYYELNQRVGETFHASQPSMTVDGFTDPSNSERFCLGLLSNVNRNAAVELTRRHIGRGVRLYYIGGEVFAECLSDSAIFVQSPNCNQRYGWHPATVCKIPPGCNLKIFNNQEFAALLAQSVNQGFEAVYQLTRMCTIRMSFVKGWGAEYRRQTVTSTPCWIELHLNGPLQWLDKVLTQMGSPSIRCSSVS
PostGolgi ctrl = yeast control strain growth, post-Golgi counter-screen; AID 738; efflux-deficient yeast background strain, growth absorbance A615, 16 h; 98,000 compounds, 5% hits; inhibition, % at 10 µM
Cav3 T inh = inhibitors of human Cav3.2 T-type calcium channel; O95180; Cav3.2-expressing cells, Fluo-4 calcium fluorescence FDSS; stronger effect = lower value; B-score at 10 µM; 100,000 compounds, 4% hits;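 active means single-dose well whose peak fluorescence ratio is a statistical outlier from its plate by either plate-standardised score or position-corrected B-score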
PostGolgi yeast = growth inhibition of a yeast mutant, post-Golgi transport screen | post-Golgi transport phenotypic cell assay | inhibition, % at 10 µM | 98,000 compounds, 0.9% hits | AID 739;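 further: yeast cells grown in 1536-well plates; yeast grown about 18 h at 30C before absorbance read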
TNAP act DEA = activators of human TNAP at intermediate phosphate acceptor; P05186; purified TNAP, CDP-star luminescence, 100 mM DEA, 30 min; stronger effect = higher value; scale: 0 levamisole-inhibited, 1 vehicle-only enzyme; activation factor at 20 µM; 64,000 tested, under 10 active; AID 813;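 active means activation factor of at least 2 at 20 µM, relative to controls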
hDAT+cocaine = changed human dopamine transporter uptake under cocaine IC80. Q01959. AID 449768. B-score at 10 µM. LLC-PK1 hDAT cells, [14C]-dopamine uptake with cocaine IC80; actives deviate in either direction. 110,000 compounds, 1.3% hits;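 active means Z score or B-score, a plate-position-corrected score, falls beyond the plate's 99.7% confidence bounds, in either direction; inactive means both scores lie inside the 99.7% bounds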;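 further: scored against the spread of the other compound wells on the same plate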
An asterisk follows results filed as active; x = not tested or not shown; [ ] = remark or other dose. Unless noted, no stated cut-off is given here; in the data, active means inhibition above about 30%; inactive means the rest.

SMILES	Smad3 inh	PostGolgi ctrl	Cav3 T inh	PostGolgi yeast	TNAP act DEA	hDAT+cocaine
Cc1nn(C)c(Oc2ccccc2)c1CCNS(=O)(=O)c1ccc(Cl)cc1	x	21	-6.9*	-2	x	1.3
CSCC[C@H](NC(=O)OC(C)(C)C)c1nnc(SCc2cccc(F)c2)o1	-4	6	-2.6	14	0.9	0.23
O=C(Nc1cc2c(cc1Br)OCCO2)c1cccs1	x	15	-0.55	-2	x	0.16
COc1ccccc1CNC(=O)c1cc2c(C)nn(Cc3ccc(F)cc3)c2s1	-4	33*	-1.4	-4	x	2.1
Cc1cccc(-n2ncc3c(N4CCN(c5nc(C)cc(C)n5)CC4)ncnc32)c1	10	x	x	x	1	x
CC(=O)N(C(C)=O)C1=C(C#N)C2(CCCCC2)Cc2ccccc21	18	29	-6.3*	-18	x	0.03
c1ccc(OCCSc2ncnc3nc[nH]c23)cc1	24	x	-0.57	x	0.9	0.18
COc1ccc(C2CC2/C(=N/OC(=O)c2cccs2)c2ccccc2)cc1 (stereo not given)	-9	40*	-6*	20	x	-0.36
CCOC(=O)N1CCN(CCC(=O)Nc2ccc(OC)cc2OC)CC1	-3	x	0.026	x	x	0.76
Cc1cccc(CSCCNC(=O)CSCc2ccc([N+](=O)[O-])cc2)c1	x	18	-3.2*	4	x	-0.13
Cc1c(OCc2nn[nH]n2)ccc2c(-c3ccccc3)cc(=O)oc12	-10	1	x	2	0.9	0.79
CC(=O)c1cnc2c(C(=O)O)cnn2c1C	x	-3	-0.04	4	x	-0.0068
Cc1cccc(OCCn2c(S(=O)(=O)O)nc3ccccc32)c1	3	25	0.059	2	x	-0.029
CCC(C)(C)n1nnnc1C(c1cc2cc3c(cc2[nH]c1=O)OCO3)N1CCN(C)CC1 (stereo not given)	-4	0	0.14	30*	1	0.66
Cc1csc(NC(=O)CSc2nc3ccccc3s2)n1	-11	0	-7*	13	x	-0.047
COc1cccc(CNc2ccc(Br)cn2)c1O	6	12	-6.5*	-4	1	0.16
Cc1ccc(C2CC2C(=O)NNC(=S)Nc2cccc(C)c2)cc1 (stereo not given)	7	x	-8.7*	x	x	0.56
O=C(O)CC1SC(=Nc2cccc(O)c2)NC1=O (stereo not given)	-6	13	0.074	0	0.7	0.3
CCCOC(=O)c1ccc(NC(=O)c2cn(CC)c3nc(C)ccc3c2=O)cc1	61*[fluorescence artefact?]	3	x	-2	x	x
CCOc1ncccc1C(=O)OCC(=O)c1cc(C)n(Cc2ccco2)c1C	3	8	-4.9*	-2	1	-1
O=C(Nc1ccc(Cc2ccncc2)cc1)c1ccc(Cl)c([N+](=O)[O-])c1	x	78*	-8.7*	67*	x	0.83
COc1ccc(OC)c2c1sc(=NC(=O)c1cccc(N3C(=O)CCC3=O)c1)n2C	x	31*	1.3	-11	x	-0.45
COc1ccc(C(CC(=O)c2ccc(O)cc2)S(=O)(=O)c2ccc(C)cc2)cc1 (stereo not given)	x	7	-0.14	-1	x	1.6
Cc1cccnc1Nc1nc(-c2ccccn2)cs1	-4	52*	-1.2	101*	x	-0.73
O=C(NCC1CCCO1)C1CCCN1C(=O)NC1CCCCC1 (stereo not given)	x	-3	0.43	0	0.9	-0.48
SMILES	Smad3 inh	PostGolgi ctrl	Cav3 T inh	PostGolgi yeast	TNAP act DEA	hDAT+cocaine
Cc1ccc(Cn2c(CN(C)Cc3ccccc3)nc3c2c(=O)n(C)c(=O)n3C)cc1	-6	38*	-5.2*	0	0.9	1
CC(=O)Nc1ccc(Oc2cc(C#N)c(C#N)cc2N2CCOCC2)cc1	3	9	-1.1	-3	x	0.5
c1ccc2cc(-c3cc4ccccn4c3)ccc2c1	-17	8	0.47	-10	x	0.35
COc1cccc(-n2nnnc2SCC(=O)Nc2nc3c(s2)CCCC3)c1	9	x	-0.93	x	x	0.52
O=c1cc(CN2CCOCC2)nc(C2CC2)[nH]1	x	4	-0.35	8	x	-7.2*
COc1ccc(NC(=O)c2nc[nH]c2C(=O)N2CCC(C)CC2)cc1	x	x	-0.84	x	x	1.4
CCc1nnc(NC(=O)CC(CN(C)S(=O)(=O)c2ccccc2)c2ccccc2)s1 (stereo not given)	2	1	-6.9*	2	x	0.39
O=C(CCCN1C(=O)c2ccccc2C1=O)Nc1nccs1	-5	9	-0.0056	2	x	0.018
O=C(CN1C(=O)c2ccccc2S1(=O)=O)N1CCN(c2cccc(Cl)c2)CC1	x	x	0.058	x	x	0.11
Cc1ccc(SCCNC(=O)CN(c2ccc3c(c2)OCO3)S(C)(=O)=O)cc1	10	7	-2.1	4	0.8	0.84
COc1ccc(NC(=O)c2oc3ccc(S(=O)(=O)N4CCC5(CC4)OCCO5)cc3c2C)cc1	9	4	0.14	-3	0.9	1
CC(=O)Nc1cccc(-c2csc(Nc3cc(C)ccn3)n2)c1	x	31*	-3	1	x	3.1*
O=C(c1ccccc1)c1cccc(NC(=O)c2ccc(Br)o2)c1	3	-10	-3.7*	0	x	-9.7*
COc1ccc([N+](=O)[O-])cc1NC(=O)CSc1ccccc1	x	10	0.02	-8	x	-1.2
COc1ccc2[nH]c3nc(SC(C)C)nnc3c2c1	-3	18	x	30	1	x
COc1ccc(C(=O)c2oc3ccccc3c2NC(C)=O)cc1	2	0	-1.8	-6	x	-0.29
COC(=O)c1ccc(CSc2nc3ccccc3c(=O)n2-c2ccc(OC)c(OC)c2)o1	11	9	-1.2	-2	0.9	3.5*
CCOc1ccc(N(CC(=O)NC2CCCC2)C(=O)CSc2nnc(COc3ccccc3)o2)cc1	x	14	-5.4*	0	x	2
Cc1cc(Cl)ccc1Oc1ncc(-c2ccc(Cl)cc2)cn1	x	15	1.3	-12	x	-0.21
CCSc1nnc(NC(=O)c2ccc3c(c2)OCO3)s1	4	41*	0.068	10	0.9	-0.016
COc1ccc(N2CCN(C(=O)CSc3nnc4c(C)cc5ccc(C)c(C)c5n34)CC2)cc1	x	6	1.8	-3	x	-0.017
Cn1c(=O)c2c(nc(CN3CCN(c4ccccc4)CC3)n2CCc2ccccc2)n(C)c1=O	-3	x	-5.7*	x	x	-0.41
S=C(NCCc1ccccc1)Nc1ccc(Cl)cc1Cl	x	4	-5.1*	-10	x	0.28
O=S(=O)(NCCOCC(F)(F)C(F)F)c1ccc2oc3ccccc3c2c1	-1	41*	-4.6*	4	1	0.19
Cc1ccc(N2C(=O)N(CC(=O)NCc3ccc(Cl)cc3)C(=O)C2C)cc1 (stereo not given)	14	17	-5.2*	5	x	1.2
COc1cccc(CN2C(=O)C3(C(C#N)=C(N)OC4=C3C(=O)CCC4)c3ccccc32)c1 (stereo not given)	1	18	-1.3	34*	0.9	0.38
